Compounds with a hit are over-represented: about 1.9% of the library has one in this group of screens.
PLCg1 inh – PLC-gamma1 enzyme inhibitors, primary screen, biochemical, fluorescence, purified enzyme; fluorogenic substrate; inhibition, % at 12.2 µM; AID 720700, 2013; 1-phosphatidylinositol 4,5-bisphosphate phosphodiesterase gamma-1 (Homo sapiens), P19174; 0.84% of 370,000 active
MsrA inh – bovine MsrA enzyme inhibitors, primary screen, biochemical, absorbance, HTS | Methionine sulfoxide reductase A (Bos taurus) | 0.75% of 360,000 active | AID 651718, 2012 | inhibition, % at 15.5 µM | purified bovine MsrA, absorbance read-out; in the data active means inhibition above about 4.5%
PLC-beta3 inh – human PLC-beta3 inhibitors, primary screen, biochemical, fluorescence; 0.18% of 370,000 active; 1-phosphatidylinositol 4,5-bisphosphate phosphodiesterase beta-3 (Homo sapiens), Q01970; Purified PLC-beta3, fluorogenic substrate; AID 720704, 2013; inhibition, % at 12.2 µM; in the data active means inhibition above about 11%
MsrA act – bovine MsrA enzyme activators, primary screen, biochemical, absorbance, HTS. Methionine sulfoxide reductase A (Bos taurus). purified bovine MsrA, absorbance read-out. activation, % at 10.6 µM. 0.3% of 360,000 active. AID 602163, 2012; in the data active means activation above about 7.5%
PLCgamma1 ctr – PLC-gamma1 enzyme inhibitors, counter-screen for PLC-beta3 inhibitor project, biochemical, fluorescence | shares compounds with PLCg1 inh | purified PLC-gamma1, fluorogenic substrate | inhibition, % at 12.3 µM | 3.1% of 3,300 active | AID 743258, 2014
PLCb3 confirm – PLC-beta3 inhibitor confirmation, biochemical, fluorescence, purified enzyme. shares compounds with PLCg1 inh. fluorogenic substrate fluorescence. inhibition, % at 12.3 µM. 1% of 3,300 active; in the data active means inhibition above about 11%
A number is an active result; – = inactive; · = no result given. Unless noted, no stated cut-off is given here; in the data, active means inhibition above about 9.5%; inactive means the rest.

SMILES | PLCg1 inh | MsrA inh | PLC-beta3 inh | MsrA act | PLCgamma1 ctr | PLCb3 confirm
Cc1cccc(OCC(=O)N2CCN(Cc3ccc4c(c3)OCO4)CC2)c1 | – | – | – | – | · | ·
CCCCC(=O)N/N=C/c1c(O)n(C2CC2)c(=S)[nH]c1=O | 10.4 | – | – | – | – | –
Cc1cc(C)n2nc(SC(C)C(=O)N3CCC4(CC3)OCCO4)nc2n1 (stereo not given) | 11.8 | – | – | – | – | –
CC(=NCCCN1CCOCC1)c1c(O)[nH]c(=O)[nH]c1=O | 15.1 | – | – | – | – | –
Cc1cc(OCC(=O)NC(Cc2ccc(Cl)cc2)C(=O)O)c2c3c(c(=O)oc2c1)CCCC3 (stereo not given) | – | – | – | – | · | ·
Cn1cnc([N+](=O)[O-])c1Sc1ccc([N+](=O)[O-])cc1 | – | – | 11.0 | – | – | –
C=CCn1c(O)c(C(C)=NCCCN2CCOCC2)c(=O)[nH]c1=O | – | – | – | – | · | ·
C=CCC1(Nc2ccccc2)CC(C)N(C)CC1C (stereo not given) | – | – | – | – | · | ·
CC[C@]12CCN(CC3(O)CC3)[C@H](Cc3ccc(O)cc31)C2(C)C | – | – | – | · | · | ·
COC(=O)c1c(C)n(Cc2ccc3c(c2)OCO3)c2ccc(O)cc12 | 11.5 | – | – | – | – | –
Cc1cccc(C)c1OP(N)(=O)Oc1c(C)cccc1C | 9.6 | – | – | – | – | –
CCC(=NCC1CCCO1)c1c(O)n(-c2ccccc2)c(=O)[nH]c1=O (stereo not given) | – | – | – | – | · | ·
Cc1cccc(OCC(=O)N2CCN(Cc3ccncc3)CC2)c1 | 12.7 | – | – | – | – | –
C1CCCN(C2CCNCC2)CC1 | – | – | – | – | · | ·
COc1ccccc1-n1c(CNCC2CCCO2)nc2ccccc2c1=O (stereo not given) | 12.8 | – | 11.2 | – | 9.6 | –
O=[N+]([O-])c1ccc(C(c2ccc([N+](=O)[O-])cc2)c2ccc([N+](=O)[O-])cc2)cc1 | – | – | – | – | · | ·
Cc1cccc(OP(N)(N)=O)c1C | – | – | – | – | · | ·
COC(=O)C1=C(c2ccccc2OCc2ccccc2)C[C@@H]2CC[C@H]1N2C(=O)NC1CCN(Cc2ccccc2)CC1 | – | – | – | – | · | ·
COC(=O)C1=C(c2cccc(OCc3ccccc3)c2)C[C@@H]2CC[C@H]1N2C(=O)NC1CCN(Cc2ccccc2)CC1 | 11.8 | – | – | – | – | –
C=C1[C@H]2CC[C@H]3[C@]4(C)C[C@H](O[C@@H]5OC(CO)[C@@H](OSOOO)[C@H](OS(=O)(=O)O)[C@H]5OC(=O)CC(C)C)C[C@@H](C(=O)O)[C@H]4CC[C@]3(C2)[C@H]1O (stereo not given in full) | – | – | 11.9 | – | – | –
CCCCN(Cc1ccccc1)C1CCN(CCc2ccccc2)CC1 | 12.9 | – | – | – | – | –
Cc1ccc(C2SCC(=O)Nc3c2c(=O)[nH]n3C2CCOC(C)(C)C2)cc1 (stereo not given) | – | – | – | – | · | ·
CCC(CO)(C(=O)OC1C[N+]2(C)CCC1CC2)c1ccccc1 (stereo not given) | – | – | – | – | · | ·
CCCCn1c(O)c(C(CC)=NCCc2ccccc2)c(=O)[nH]c1=O | 9.9 | – | – | – | – | –
CCOP(=O)(OCC)C(O)c1ccc(OC)c(OC)c1 (stereo not given) | – | – | – | – | · | ·
SMILES | PLCg1 inh | MsrA inh | PLC-beta3 inh | MsrA act | PLCgamma1 ctr | PLCb3 confirm
CC1(C)CC(n2[nH]c(=O)c3c2NC(=O)CSC3c2ccccc2)CCO1 (stereo not given) | 16.6 | – | – | – | – | –
c1cc(OCCN2CC2)ccn1 | – | – | – | – | · | ·
CC1(C)CC(=O)CC(C)(C)N1O | 11.5 | – | – | – | – | –
CSc1ccc(C(=O)C(C)(C)N2CCOCC2)cc1 | 10.5 | – | – | – | – | –
CCC(=NCC1CCCO1)c1c(O)n(Cc2ccccc2)c(=O)[nH]c1=O (stereo not given) | – | – | 19.7 | – | – | 14.7
FC(F)(F)c1ccccc1CCN1CCNCC1 | – | – | – | – | · | ·
COC(=O)C1=C(c2cc3ccccc3s2)C[C@@H]2CC[C@H]1N2C | – | – | – | – | · | ·

Compound activity deposited in PubChem by The Scripps Research Institute Molecular Screening Center.
